From PubChem BioAssay
Most compounds without a hit are left out; they make up all but 3% or so of the library.
KAT2A inh: blocks human GCN5L2 histone acetyltransferase; GCN5L2 HAT assay, ThioGlo1 CoA-SH fluorescence; hit rate 0.21% among 390,000; Potency, µM (series often up to 58.9 µM), actives largely listed as inhibitors
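Enzyme at 20nM final was mixed with library compounds for 15 min at room temperature. Peptide H3(1-25) at 75uM, acetyl-CoA at 70uM and ThioGlo1 at 50uM were then added. Plates were read immediately and after 20 min (Ex340nm/Em540nm).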
PLK1 PBD block: blocks phosphopeptide binding to human PLK1 polo-box domain; Plk1 PBD binding of FITC phosphopeptide, fluorescence polarization; Potency, µM, hits mostly inhibitors; hit rate 2.8% among 360,000; also: series mostly up to about 57 µM; nearly all actives have a fitted effect of over 65% in size
VDR inh: inhibitors of human vitamin D receptor; P11473; VDR-SRC2-3 peptide fluorescence polarization, 2 h; Potency, µM, most hits filed as inhibitors; hit rate 0.93% among 400,000
Target sequence (P11473 whole entry, looked up): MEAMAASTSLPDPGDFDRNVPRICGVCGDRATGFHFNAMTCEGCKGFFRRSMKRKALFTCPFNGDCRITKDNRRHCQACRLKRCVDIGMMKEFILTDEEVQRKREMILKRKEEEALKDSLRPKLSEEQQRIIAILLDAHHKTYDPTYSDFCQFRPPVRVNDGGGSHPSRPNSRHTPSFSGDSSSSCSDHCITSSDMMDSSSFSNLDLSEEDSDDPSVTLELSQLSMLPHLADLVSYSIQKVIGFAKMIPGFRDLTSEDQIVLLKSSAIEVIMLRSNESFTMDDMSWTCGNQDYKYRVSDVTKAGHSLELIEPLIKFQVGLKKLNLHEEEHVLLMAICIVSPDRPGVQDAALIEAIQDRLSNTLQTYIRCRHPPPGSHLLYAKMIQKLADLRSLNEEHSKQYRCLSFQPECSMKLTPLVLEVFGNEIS
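Compounds are added to VDR with labelled SRC2-3 coactivator peptide and held 2 h at room temperature. Inhibition of the VDR–peptide interaction is then read as a change in fluorescence polarization.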
12-LOX inh: inhibitors of human 12S-lipoxygenase ALOX12; P18054; purified 12hLO, xylenol orange hydroperoxide absorbance; hit rate 1.1% among 580,000; Potency, µM (series often up to 108 µM), actives largely listed as inhibitors
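Hydroperoxide product was detected by ferrous iron/xylenol orange as the 573 to 405 nm absorbance ratio. Arachidonic acid at 40 uM (final) was turned over for 30 min at room temperature by 150 nM human 12hLO, pH 7.0 Hepes buffer, after 15 min compound preincubation.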
USP1-UAF1 confirm: validation of human USP1/UAF1 inhibitors; Ub-Rhodamine cleavage, fluorescence kinetic read; shares compounds with VDR inh; AID 540327; hit rate 50% among 50; Potency, µM (highest dose often 56.8 µM), usual class: inhibitors
VDR confirm: inhibits human vitamin D receptor, primary hit validation | shares compounds with VDR inh | VDR-coactivator inhibition assay, qHTS confirmation | Potency, µM, usual class: inhibitors | hit rate 89% among 840
VDR FP: blocks human VDR-coactivator binding in fluorescein assay; AID 602200; VDR-coactivator binding, fluorescein fluorescence polarization; Potency, µM (titrated, usually from 57.1 µM), usual class: inhibitors; shares compounds with VDR inh; hit rate 48% among 840
VDR bla: confirmation of human vitamin D receptor inhibitors in reporter cells. shares compounds with VDR inh. VDR beta-lactamase reporter cells, FRET ratio; cells co-treated with VDR agonist LG190178. Potency, µM (titrated, usually from 46.1 µM), actives largely listed as inhibitors. hit rate 23% among 840. AID 602202
VDR viability: cytotoxic in counter-screen for VDR inhibitors | Potency, µM (top dose mostly 48.3 µM), usual class: cytotoxic | hit rate 18% among 840 | cytotoxicity counter-screen, cell viability, qHTS | shares compounds with VDR inh; also: nearly all actives have a fitted effect of over 75% in size
Of the large screens only hits and unclear results are named; the others gave an inactive call (follow-up assays come after a bar, where shown); ! = a repeat was not active. Calls follow the shape of the dose curve; as a rule, active = well fitted curve in the direction sought with a large enough effect; inconclusive = small, poorly fitted or top-dose-only effect, or another doubt; inactive = no such curve, though single readings can be large; an effect the other way counts as inactive or inconclusive.

CCS(=O)(=O)c1oc(-c2ccc(F)cc2)nc1S(=O)(=O)c1ccccc1	VDR inh 20µM (no result: PLK1 PBD block) | VDR confirm 4.47 | VDR FP 3.98µM | VDR bla 5.8µM | VDR viability 9.47µM
CCCC(=O)Oc1ccc2c(=O)c(Oc3cc(C)cc(C)c3)c(C(F)(F)F)oc2c1	none (no result: KAT2A inh, PLK1 PBD block, VDR inh)
O=[N+]([O-])c1c(Nc2ccccn2)cc(Cl)c2nonc12	KAT2A inh inconclusive, VDR inh inconclusive, 12-LOX inh inconclusive | VDR confirm 3.4 | VDR FP inconclusive | VDR bla 3.7µM | VDR viability 5.8µM
C=C(C)[C@@H]1C2=CC(C(=O)OC)=C(C[C@@H](C(=C)C)[C@H]3O[C@H]3C3=C[C@H]1OC3=O)O2	VDR inh 20µM (no result: KAT2A inh, PLK1 PBD block) | VDR confirm 7.1 | VDR FP 14µM | VDR bla inconclusive | VDR viability 17µM
COc1ccccc1CNC(=O)C(=O)c1cn(CC(=O)N2CCCC2)c2ccccc12	none
O=C(/C=C/c1ccc(Br)cc1)c1ccc(NC2=NCCCS2)cc1	VDR inh 22µM, 12-LOX inh inconclusive | VDR confirm 15 | VDR FP 10µM | VDR bla inconclusive | VDR viability 18µM
CCOc1cc(/C=C2\CN(C)C/C(=C\c3ccc(O)c(OCC)c3)C2=O)ccc1O	VDR inh inconclusive, 12-LOX inh inconclusive | VDR confirm 18 | VDR FP inconclusive | VDR bla 2.9µM | VDR viability 27µM
CC(C)(C)C(=O)c1cn(CC(=O)NCc2ccc3c(c2)OCO3)c2ccccc12	none
O=c1[nH]c(/C=C/c2ccccc2Cl)c([N+](=O)[O-])c(=O)[nH]1	VDR inh 35.5µM | VDR confirm 18.9 | VDR FP 11.2µM | VDR bla inactive | VDR viability inactive
O=C(NC1CCCC1)N1CCC2(CC1)CC(N(Cc1ccc(F)cc1)C1CC1)CCO2 (stereo not given)	none (no result: KAT2A inh, PLK1 PBD block, VDR inh)
Cc1[nH]n(-c2ncc(-c3ccc(Cl)cc3)s2)c(=O)c1C(c1ccc(Cl)cc1)C(C#N)C#N (stereo not given)	PLK1 PBD block 9.5µM, VDR inh 50µM (no result: 12-LOX inh) | VDR confirm 8.4 | VDR FP 7.9µM | VDR bla inactive | VDR viability inactive
O=C(O)c1cccc(CN2C(=O)c3ccccc3C2=O)c1	none
COc1ccc(Cl)cc1C(Nc1cccnc1)c1ccc2cccnc2c1O (stereo not given)	PLK1 PBD block 4.2µM, VDR inh 20µM, 12-LOX inh inconclusive | VDR confirm 21 | VDR FP inconclusive | VDR bla inactive | VDR viability inactive
Cc1ccccc1-c1nn2c(COc3ccc(F)cc3)nnc2s1	none (no result: KAT2A inh, PLK1 PBD block, VDR inh)
O=C(COc1ccccc1/C=C\c1[nH]c(=O)[nH]c(=O)c1[N+](=O)[O-])Nc1ccccc1	VDR inh 20µM, 12-LOX inh inconclusive | VDR confirm 4.23 | VDR FP inconclusive | VDR bla inactive | VDR viability inconclusive
COC(=O)c1ccc2c(c1)SC1=C(CCCC1=O)N2	none
O=C(Nc1cccc(NC(=O)c2ccc3c(c2)OCO3)c1)c1ccccc1	none
O=C(O)c1ccc(C2(c3ccc(C(=O)O)cc3)OC(=O)c3ccccc32)cc1	none
COc1cccc(/C=C/c2[nH]c(=O)[nH]c(=O)c2[N+](=O)[O-])c1O	PLK1 PBD block inconclusive, VDR inh 22.4µM, 12-LOX inh inconclusive | VDR confirm 21.2 | VDR FP inconclusive | VDR bla inactive | VDR viability inactive
O=C(/C=C/c1ccc(Cl)cc1)c1cccnc1	PLK1 PBD block inconclusive, VDR inh 25.1µM, 12-LOX inh inconclusive | VDR confirm 5.97 | VDR FP 5.62µM | VDR bla inactive | VDR viability inactive
CC(C)Cc1cc(C(=O)Nc2sc3c(c2C#N)CCCC3)no1	PLK1 PBD block inconclusive
O=C(O)CN1C(=O)/C(=C\C(Br)=C\c2ccccc2)SC1=S	PLK1 PBD block 6µM, VDR inh 35µM, 12-LOX inh 35µM | VDR confirm inconclusive | VDR FP inactive | VDR bla inconclusive | VDR viability inconclusive
CCCNC(=O)Cn1nc(C)n2nc(-c3ccc(CC)cc3)cc2c1=O	none (no result: KAT2A inh, PLK1 PBD block, VDR inh)
N#CC1=C(Nc2ccccc2Cl)SC(c2ccccc2O)NC1=O (stereo not given)	PLK1 PBD block inconclusive, VDR inh 20µM, 12-LOX inh inconclusive | VDR confirm 3.77 | VDR FP inconclusive | VDR bla inactive | VDR viability inactive
NS(=O)(=O)c1ccc(N2C(=O)C3CC=CCC3C2=O)cc1 (stereo not given)	none
CN1CCN(C(=O)Cn2ccc3c(Br)cccc32)CC1	none (no result: KAT2A inh, PLK1 PBD block, VDR inh)
CNC(=O)COC(=O)c1cc(-c2cccs2)nc2ccccc12	none (no result: KAT2A inh, PLK1 PBD block, VDR inh)
O=S(=O)(c1ccc(N=C2NN=C(c3cc(F)ccc3F)CS2)cc1)N1CCOCC1	PLK1 PBD block inconclusive, VDR inh 1.58µM, 12-LOX inh inconclusive | VDR confirm 2.51 | VDR FP inconclusive | VDR bla inactive | VDR viability inconclusive
Cn1c(N)c(C(=O)Nc2ccc(-c3ccccc3)cc2)sc1=S	PLK1 PBD block 15µM, VDR inh inconclusive | VDR confirm 18 | VDR FP 22µM | VDR bla inconclusive | VDR viability inconclusive
Cc1cc(Br)cc2c1N(Cc1ccccc1OC(C)C)C(=O)C2=O	KAT2A inh inconclusive, VDR inh 12.6µM, 12-LOX inh 4.47µM! (no result: PLK1 PBD block) | VDR confirm 3.98 | VDR FP 3.55µM | VDR bla 23.1µM | VDR viability inconclusive
O=c1[nH]c(/C=C\c2ccc(O)cc2)nc(O)c1[N+](=O)[O-]	12-LOX inh inconclusive
CC(C)(C)C1C/C(=C/c2ccccn2)C(=O)/C(=C/c2ccccn2)C1 (stereo not given)	PLK1 PBD block inconclusive, VDR inh inconclusive (no result: 12-LOX inh) | VDR confirm 2.5 | VDR FP 2µM | VDR bla 1µM | VDR viability 12µM
O=C(CCN1C(=O)/C(=C/c2ccc(F)cc2)SC1=S)NC1C=CS(=O)(=O)C1 (stereo not given)	none
CC(C)CNC(=O)CN1CCN(c2nc(C(F)(F)F)nc3ccccc23)CC1	none (no result: KAT2A inh, PLK1 PBD block, VDR inh)
COc1cccc(-c2nnc(SCC(=O)Nc3ccc4c(c3)OCO4)n2-n2cccc2)c1	none (no result: KAT2A inh, PLK1 PBD block, VDR inh)
CCOc1cc(C2SC(NC(C)=O)=NN2C(C)=O)ccc1OCc1ccccc1F (stereo not given)	none (no result: KAT2A inh, PLK1 PBD block, VDR inh)
O=C(O)C(=Cc1ccccc1Cl)c1ccccc1	none (no result: KAT2A inh, VDR inh, 12-LOX inh)
